High-throughput results (PubChem)
The list is not random: actives were taken first. Their share in the collection is about 2.1%.
Arbovirus inh = antivirals against arbovirus infection; arbovirus infection cell-based antiviral screen; inhibition, % at 10 µM; 200,000 compounds, 0.37% hits; AID 1251; in the data active = inhibition above about 30%
HSV augment = HSV replication enhancement | maximum fold increase | HSV replication augmentation in cells, fold increase | 220,000 compounds, 0.005% hits; in the data active = maximum fold increase above about 1.5; tested in PC3 cells
ROMK primary = modulates human ROMK potassium channel activity | P48048 | Tet-inducible ROMK, thallium flux fluorescence; actives lie on both sides | B-score at 10 µM | 130,000 compounds, 2% hits | AID 1918;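 active = signal ratio slope over the read window, or its plate-corrected B-score, at least 3 SD from the plate mean, either direction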;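 also: B-score of the F/F0 ratio slope over 7 to 12 s after thallium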
Target sequence (P48048 whole entry, looked up): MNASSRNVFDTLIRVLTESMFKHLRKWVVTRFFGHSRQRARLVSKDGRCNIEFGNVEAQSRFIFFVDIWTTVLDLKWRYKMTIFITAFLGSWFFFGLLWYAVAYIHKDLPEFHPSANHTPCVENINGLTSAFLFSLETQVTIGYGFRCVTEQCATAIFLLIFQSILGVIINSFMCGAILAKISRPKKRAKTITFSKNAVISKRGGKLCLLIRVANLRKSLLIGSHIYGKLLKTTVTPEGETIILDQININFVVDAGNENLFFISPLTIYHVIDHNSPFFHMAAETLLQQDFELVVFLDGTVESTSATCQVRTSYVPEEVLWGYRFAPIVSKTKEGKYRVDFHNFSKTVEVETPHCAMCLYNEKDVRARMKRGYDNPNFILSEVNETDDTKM
m-calpain inh = inhibitors of pig calpain II | purified calpain II, fluorogenic peptide substrate, 30 min | inhibition, % at 16 µM | 220,000 compounds, 0.37% hits;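 active = inhibition above about 50%, limit read from the data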
Efa HMGR inh = blocks class II HMG-CoA reductase of Enterococcus faecalis | purified E. faecalis HMGR, NADPH absorbance 340 nm kinetic | inhibition, % at 10 µM | 190,000 compounds, 0.41% hits | AID 1066;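 active = inhibition above a set limit, the median over all tested compounds plus 3 SD, cut at about 9.5% in these data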;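 also: enzyme runs in reverse so mevalonate oxidation gives rising NADPH absorbance; 0% = complete reaction with DMSO and 100% = background rate lacking mevalonate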
* = called active by the depositor.

`CCOC(=O)C1=Nc2ccccc2C1=[N+]=[N-]` gave Arbovirus inh 45*, HSV augment inactive, ROMK primary -0.058, m-calpain inh -11 and Efa HMGR inh -11.
Screening COc1ccc(C2Nc3ccccc3C(=O)N2NS(=O)(=O)c2ccc(C)cc2)cc1 (configuration not stated) returned Arbovirus inh 13, HSV augment inactive, ROMK primary -0.48, m-calpain inh -441 and Efa HMGR inh 13*.
For CC(Sc1n[nH]c(N)n1)C(=O)Nc1cccc(S(=O)(=O)N2CCOCC2)c1 (configuration not stated) the results were Arbovirus inh 0, HSV augment inactive, ROMK primary -0.4, m-calpain inh 10 and Efa HMGR inh -1.
For CCN=c1scc(C)n1/N=C/c1ccc(O)c(O)c1O the results were Arbovirus inh 3, HSV augment inactive, m-calpain inh -62 and Efa HMGR inh 8.
For CC1CCCCC1NC(=O)COC(=O)COc1ccccc1Cl (configuration not stated) the results were Arbovirus inh 1, HSV augment inactive, ROMK primary 0.42, m-calpain inh -2 and Efa HMGR inh 0.
Cn1nc(C(F)(F)F)c2cc(NC(=O)OCc3ccc(C(C)(C)C)cc3)sc21 was read as Arbovirus inh -23, ROMK primary 0.0038, m-calpain inh 33 and Efa HMGR inh 2.
CCCCSc1nnc(-c2ccc(C)cc2)c2ccccc12 was read as Arbovirus inh -12, HSV augment inactive, ROMK primary 0.44, m-calpain inh 52* and Efa HMGR inh -6.
Screening CCc1nnc(NC(=O)c2cc3ccccc3oc2=O)s1 returned Arbovirus inh 65*, HSV augment inactive, m-calpain inh -2 and Efa HMGR inh 1.
Screening COc1ccc(COC(=O)Nc2cc3c(C(F)(F)F)nn(C)c3s2)cc1 returned Arbovirus inh 2, HSV augment inactive, m-calpain inh 62* and Efa HMGR inh 7.
`Cc1ccc(S(=O)(=O)c2ccc(C)cc2)cc1` gave Arbovirus inh 5, ROMK primary 0.9, m-calpain inh -11 and Efa HMGR inh 2.
For COCCn1nnnc1C(c1ccc(C)cc1)N1CCN(Cc2ccc3c(c2)OCO3)CC1 (configuration not stated) the results were Arbovirus inh -2, HSV augment inactive, m-calpain inh 14 and Efa HMGR inh 1.
COc1ccc(Oc2ccc(-c3ccn[nH]3)cc2)cc1 was read as HSV augment inactive, ROMK primary -0.73 and m-calpain inh 20.
For O=C(N/N=C1/CCCc2ccccc21)c1cc([N+](=O)[O-])cc([N+](=O)[O-])c1 the results were Arbovirus inh -16, HSV augment inactive, ROMK primary -0.082, m-calpain inh 74* and Efa HMGR inh -6.
Cc1cccc(NC(=O)CN2C(=O)N/C(=C/c3cc(C)n(-c4cccnc4)c3C)C2=O)c1 was read as Arbovirus inh -4, HSV augment inactive, ROMK primary -0.61, m-calpain inh 51* and Efa HMGR inh 4.
For O=C(NCC(=O)N(c1cccnc1)C(C(=O)NC1CCCC1)c1cccs1)c1ccco1 (configuration not stated) the results were Arbovirus inh 4, HSV augment inactive, ROMK primary 0.44, m-calpain inh 10 and Efa HMGR inh 0.
CC1CCCC(NC(=O)COC(=O)COc2ccccc2Cl)C1C (configuration not stated) was read as Arbovirus inh 14, HSV augment inactive, ROMK primary -0.018, m-calpain inh 9 and Efa HMGR inh 11*.
Screening O=C(N/N=C1\CCc2ccccc21)c1ccccc1Cl returned Arbovirus inh -3, HSV augment inactive, ROMK primary -0.25, m-calpain inh 2 and Efa HMGR inh -4.
Screening Cc1ccc(S(=O)(=O)CCCS(=O)(=O)c2ccc(C)cc2)cc1 returned Arbovirus inh 1, HSV augment inactive, m-calpain inh 8 and Efa HMGR inh 11*.
`Cc1cc(NC(=O)CCCC(=O)N(CC(=O)NC2CCCCC2)c2ccccc2)no1` gave Arbovirus inh 0, HSV augment inactive, ROMK primary -0.56, m-calpain inh -19 and Efa HMGR inh -1.
For COc1ccc(-c2ccc([C@H]3[C@@H]4C=CCC[C@@]4(C)C(=O)N3Cc3ccccc3)c(F)c2)cc1 the results were HSV augment inactive and m-calpain inh 41.
O=C(CCCN1C(=O)/C(=C/c2cccs2)SC1=S)Nc1cccc(C(=O)O)c1 was read as Arbovirus inh 38*, HSV augment inactive, ROMK primary -0.13, m-calpain inh 12 and Efa HMGR inh -5.
CCN(C(=S)NC(=O)c1ccccc1Br)C1CCCCC1 was read as Arbovirus inh -9, HSV augment inactive, ROMK primary 6.9*, m-calpain inh 1 and Efa HMGR inh 2.
`CC1=C(C#N)C(=O)N(C2CCS(=O)(=O)C2)C(=O)/C1=C\c1ccco1` (configuration not stated) gave HSV augment inactive, ROMK primary -2.9* and m-calpain inh 5.
For O=C(COc1ccccc1C(=O)Nc1ccccc1)c1ccc(Br)cc1 the results were Arbovirus inh 1, HSV augment inactive, ROMK primary 0.27, m-calpain inh 30 and Efa HMGR inh 10*.
NC(=S)N/N=C/c1coc2c(ccc3ccccc32)c1=O was read as Arbovirus inh 11, HSV augment inactive, ROMK primary 0.28, m-calpain inh 73* and Efa HMGR inh -2.
O=C(Nc1ccc(OC(F)(F)F)cc1)Nc1cccc([N+](=O)[O-])c1 was read as Arbovirus inh -30, HSV augment inactive, m-calpain inh 10 and Efa HMGR inh -10.
Screening Cc1ccc(-c2ccc([C@H]3[C@@H]4C=CCC[C@@]4(C)C(=O)N3Cc3ccccc3)c(F)c2)cc1 returned HSV augment inactive and m-calpain inh 66*.
CCC/C(O)=C1\C(=O)CCCC1=NCCc1c(C)[nH]c2ccc(OC)cc12 was read as Arbovirus inh 11, HSV augment inactive, m-calpain inh -18 and Efa HMGR inh -4.
For Cc1ccc(C)c(NC(=O)c2ccccc2C(=O)c2ccccc2)c1 the results were Arbovirus inh -1, HSV augment inactive, ROMK primary 1.1, m-calpain inh -17 and Efa HMGR inh 1.
`CN(C)Cc1nnnn1-c1ccccc1` gave HSV augment inactive and m-calpain inh -18.
COc1cc(OC)cc(C(=O)NC(C(=O)O)C23CC4CC(CC(C4)C2)C3)c1 (configuration not stated) was read as Arbovirus inh 17, HSV augment inactive, ROMK primary -0.045, m-calpain inh -11 and Efa HMGR inh 14*.
Screening O=C(COc1ccccc1C(=O)Nc1ccccc1)c1ccc(F)cc1 returned Arbovirus inh -13, HSV augment inactive, ROMK primary 0.82, m-calpain inh 0 and Efa HMGR inh -5.
